We go through 1 compound from PubChem BioAssay AID504862 (Sanford-Burnham Center for Chemical Genomics, 2011).

In the experiment the test system is diaphorase (Clostridium kluyveri). The experiment in a line: diaphorase inhibitors and chemical oxidizers, confirmation, counter-screen for P. falciparum G6PD inhibitor project, biochemical, fluorescence intensity, 10 µM NADPH (AID 504862).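 Also: resorufin red fluorescence formed as diaphorase reduces resazurin using NADPH; 0% = DMSO with enzyme and 100% = DMSO without enzyme.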 Conditions: diaphorase-coupled resazurin reduction, NADPH 10 uM, at 20 µM, hits give high values. On the technique in general: The purpose of a counterscreen is to sort out artefacts and off-target activity.

The other results are listed elsewhere or left out. A number with no mark means an inactive call.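 The calls were made as follows: active = average inhibition reaching 50% or more with the compound at 20 µM; inactive = the rest.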

A word on the inhibition: it is the drop in the measured response relative to a control, in per cent. Turning to `O=C1NC(=O)N(c2ccccc2)C(=O)/C1=C/c1ccc([N+](=O)[O-])s1`, the inhibition was 47.3%.
